Results published in PubChem BioAssay AID620 (Sanford-Burnham Center for Chemical Genomics, 2007).
Screen size: about 87,000 compounds; about 360 (0.41%) were called active. Shown is part of a subset that was picked to be rich in actives. Unmarked numbers belong to inactive results. Rule as the data show it: active = cytotoxicity above about 50%; inactive = the rest.

test: HT1080 cell viability loss – fluorescence readout (AID 620); details: at 10 µM, active compounds read high;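 also: cells exposed to compound overnight then 4 h with Alamar Blue; 0% = vehicle DMSO and 100% = killing control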

Compound	cytotoxicity
O=C(C1CCC(CNc2c(N3CCCCC3)c(=O)c2=O)CC1)N1CCCCC1 (stereo not given)	-4.8%
CC(=O)N=c1sc2ccccc2n1C	-2.3%
O=C(NCc1ccc(F)cc1)C1CCN(C(=O)NCc2ccccc2)CC1	-1%
Cn1c(=N)n(CC(=O)O)c2ccccc21	0.2%
CCOC(=O)CNc1c(-c2ccccc2)nc2ccc(Cl)cn12	24.2%
CCOc1ccc(Br)cc1S(=O)(=O)Nc1ccccc1N1CCOCC1	4.5%
COc1ccc(Nc2cc(C)nc(N3CCOCC3)n2)cc1	21.5%
Cc1ccc(Nc2nc(N3CCOCC3)c3ccccc3n2)cc1	-0.4%
CSc1nccc(-c2nn(-c3ccc(C)cc3)ccc2=O)n1	56.4% (active)
COc1ccccc1OCCn1cc(C#N)c2ccccc21	-3.5%
O=C(Nc1ccc2c(c1)OCO2)OCc1ccccc1	13.2%
CCOC(=O)c1c(C)[nH]c(C)c1C(=O)CSc1nnc(-c2ccc(OC(F)F)cc2)o1	0.8%
O=C(Nc1cc(C(F)(F)F)ccc1N1CCOCC1)c1ccc[n+]([O-])c1	8.9%
CCOc1cc(S(=O)(=O)N2CCC(Cc3ccccc3)CC2)c(OCC)cc1-n1cnnn1	-6.4%
COc1cc(-c2nnc3n2N=C(c2ccccc2)CS3)cc(OC)c1OC	66.9% (active)
C=CCSc1ncc(C#N)c(N)n1	14.9%
Cc1cccc2cc3c(N)c(C#N)sc3nc12	2.6%
Nc1cccc(-c2nc3ccccc3[nH]2)c1	-3.9%
COc1ccc(C(=O)N2CCN(c3cccc(Cl)c3)CC2)c(OC)c1	15.6%
CCOC(=O)c1[nH]c(C)c(C(=O)Nc2ccc(Cl)cc2)c1C	0.6%
O=c1[nH]c(=O)n([C@H]2C[C@H](O)[C@@H](CO)O2)cc1C(F)(F)F	4.2%
Fc1ccc(Br)cc1C1C=C(c2ccc(Br)cc2)Nc2ncnn21 (stereo not given)	-11.5%
CCN(CC)c1ccc(-c2nn3c(-c4n[nH]c5c4CCC5)nnc3s2)cc1	55.1% (active)
Cc1nn(C)cc1C1C2=C(CC(C)(C)CC2=O)OC2=C1C(=O)CC(C)(C)C2	14.2%
COc1ccccc1NC(=O)N(Cc1ccco1)Cc1cc2cc(C)cc(C)c2[nH]c1=O	3.9%

Compound	cytotoxicity
CCOc1ccc(-c2nnc3n2N=C(c2ccc(OC)cc2)CS3)cc1	11.5%
O=c1c2ccccc2nnn1CSc1nc2ccccc2c(=O)n1Cc1ccco1	-4.3%
Cc1ccc(S(=O)(=O)O/N=C2\CCCc3ccccc32)cc1	9.9%
COC(=O)Nc1cc(C)nc2ccccc12	-9.1%
CCOc1ccc(N(CC(=O)NC(C)(C)C)S(=O)(=O)c2c(C)noc2C)cc1	-10.4%
Cc1ccc(S(=O)(=O)Nc2cccc3cccnc23)cc1	-3%
Nc1ccc(C(=O)N2CCCC2)cc1	13%
C=CCn1c(SCc2c(C)noc2C)nc2cc(C(=O)O)ccc2c1=O	25.6%
COC(=O)Nc1nc2ccc(Sc3ccccc3)cc2[nH]1	62.2% (active)
COc1cc2c(cc1OC)C(c1cccc(OC)c1OC)CC(=O)N2 (stereo not given)	-0.5%
CN1/C(=C\C(=O)C(F)F)C(C)(C)c2ccccc21	-3.2%
COC(=O)c1ccc(Oc2nc(C)cc(Oc3ccccc3)n2)cc1	11.3%
C/C(=N\NC(=O)c1ccccn1)C12CC3CC(CC(C3)C1)C2	-0.9%
O=C(c1ccc(F)cc1)C(CN1CCOCC1)c1ccccc1 (stereo not given)	61% (active)
O=C(CSc1nc2ccccc2[nH]1)Nc1cc(C(F)(F)F)ccc1N1CCOCC1	-2.4%
COc1ccc(OC)c(NS(=O)(=O)c2ccc(N3CCCC3=O)cc2)c1	60.6% (active)
CSC1CCCCC1(O)CSc1nc2ccccc2o1 (stereo not given)	-0.9%
CCOC(=O)c1[nH]c(C)c(C(=O)N2CCc3ccccc32)c1C	57.9% (active)
O=C(Cn1cnc2ccccc2c1=O)OCC(=O)c1ccc2c(c1)OCCO2	-7.6%
CCOC(=O)c1ccccc1NC(=O)Cn1c(-c2nonc2N)nc2ccccc21	60.4% (active)
O=C(CN1C(=O)NC(Cc2ccccc2)C1=O)Nc1ccccc1 (stereo not given)	-3.1%
COc1ccc(C(=O)N2CCN(C(=O)c3cc(OC)c(OC)c(OC)c3)CC2)cc1	-0.7%
Cc1cc(=O)oc2cc(OCC3CC(c4ccc(Cl)cc4)=NO3)ccc12 (stereo not given)	-6.9%
CN=C1SC(CC(=O)Nc2sc3c(c2C#N)CCCC3)C(=O)N1C (stereo not given)	1.2%
CC1=CC(C)(C)N(C(=O)CN2C(=O)c3ccccc3C2=O)c2ccccc21	12.7%
